Assay results from PubChem BioAssay (NCATS).
Records with an inconclusive call do not appear. Where a call stands in place of a potency, no number is given. A number with no mark means an inactive call. Calls of active or inactive are those of the source. Calls come from the whole dose curve; as a rule, active = well fitted inhibition curve with a large enough effect; inconclusive = small, poorly fitted or top-dose-only effect; inactive = no such curve, though single readings can be large or run the other way. Where a SMILES comes first, the peptide text is derived from it. The star is where a group is joined. Hexanoyl = CCCCCC(=O)*

Assay: Tertiary RLuc qRT-PCR qHTS assay for Zika virus inhibitors (AID 1347169); note: nearly all actives have a fitted effect of over 55% in size; for activity change, negative = inhibition: top concentration of the series differs between compounds
Conditions: infected Vero cells, reporter luminescence, 48-72 h; series mostly up to 45.9 µM
Description: Avindra Nath, Ph.D., National Institute of Neurological Disorders and Stroke (NINDS), Bethesda, MD
Radhakrishnan Padmanabhan, Ph.D., Georgetown University (GU), Washington D.C.
Zika Virus causes congenital defects, including microcephaly and is associated with Guillain-Barre syndrome, eningoencephalitis and myelitis in infected adult. […] Using a target-based approach, we hope to establish a screening paradigm to uncover novel, cell-active NS2B-NS3 protease (Zika Virus) specific inhibitors from NCATS' collection of small molecules using qHTS.
Four assay panel was created to identify potential Zika Virus inhibitors. Namely, (1) GU unlinked NS2B-NS3 AMC tagged protease qHTS, (2) GU unlinked NS2B-NS3 Rhodamine tagged protease qHTS, (3) NINDS linked NS2B-NS3 AMC tagged protease qHTS, (4) NINDS linked NS2B-NS3 Rhodamine tagged protease qHTS. Identified inhibitors were re-acquired and tested against secondary confirmatory, orthogonal, and counterscreens to exclude nonspecific inhibition.
Early Translation Branch (ETB)
National Center for Advancing Translational Sciences (NCATS), Rockville, MD
National Institute of Health (NIH), Bethesda, Maryland
1536-well recombinant virus ZIKV-RLuc (Cambodian) Assay:
For a follow-up assay, we adapted a high throughput orthogonal assay in 1536-well plate format to use the recombinant virus ZIKV-RLuc, in Vero cells. Briefly, three microL of Vero cells derived from a green monkey cell line, were dispensed Multidrop Dispenser into a solid bottom white 1,536-well plate at a concentration of 1,000 cells per well. The plate was incubated overnight in a CO2 incubator at 37 degrees C. Compounds were delivered as a 23 nL DMSO solution by Kalypsys pintool transfer. Following compound transfer, 2 microL of ZIKV-RLuc was added at an MOI of 1-2 and incubated in a CO2 incubator for 48-72 hrs at 37 degrees C. After sufficient incubation of infected cells in test plates, live cell Renilla luciferase substrate (Promega) was added. The luminescence signal was measured after 1-1.5 hrs exposure to substrate in ViewLux reader.
Potency is the fitted concentration of half-maximal effect.

Compound	Potency	activity change, negative = inhibition
C=C1CCC2C(C)(C)CCC[C@]2(C)[C@H]1CC/C(C)=C/C(=O)O (stereo partly specified)	inactive	
C=C1C2CCC3CC2(CC(O)C2(O)C1CC(OC1OC(CO)C(O)C(O)C1O)C2(C)C)CC3(C)O (stereo unspecified)	inactive	
CC1(C)CC=C(c2cnc3ccccc3c2)c2cc(C(=O)Nc3ccc(C(=O)O)cc3)ccc21	inactive	
COc1cc2c(c(OC)c1O)C(c1ccc(O)cc1)C1C(=O)OC3C(COC(=O)C1=C2)OC(CO)(OC1OC(COC(=O)/C=C/c2ccc(OC4OC(C)C(O)C(O)C4O)cc2)C(O)C(O)C1O)C3O (stereo unspecified)	inactive	
O=C1NC(=O)/C(=C/c2cccc(C(F)(F)F)c2)S1	18.6 µM (active)	
COc1cc(CCCO)ccc1O[C@@H]1O[C@H](CO)[C@@H](O)[C@H](O)[C@H]1O	inactive	
CC1(C)CC[C@]2(C(=O)O)CC[C@]3(C)C(=CCC4[C@@]5(C)CC[C@H](O[C@@H]6O[C@H](C(=O)O)[C@@H](O)[C@H](O)[C@H]6O)C(C)(C)C5CC[C@]43C)C2C1 (stereo partly specified)	9.79 µM (active)	
CC(C)=CCC[C@@](C)(O)[C@H]1CC[C@]2(C)[C@@H]1[C@H](O)CC1[C@@]3(C)CC[C@H](O[C@@H]4O[C@H](CO)[C@@H](O)[C@H](O)[C@H]4O[C@@H]4O[C@H](CO)[C@@H](O)[C@H](O)[C@H]4O)C(C)(C)[C@@H]3CC[C@]12C (stereo partly specified)	inactive	
CC1=C2CC3C(CCC3(C)O)C(C)(O)CC2OC1=O (stereo unspecified)	inactive	
Cc1ccccc1NC(=O)Nc1ccc(CN2C(=O)N([C@@H](CC(C)C)C(=O)N[C@@H](CC(=O)O)c3ccccc3)C(=O)C2(C)C)cc1	inactive	
CSCC[C@H](NC(=O)[C@H](CO)NC(=O)[C@H](CCC(=O)O)NC(C)=O)C(=O)N[C@H](C=O)CC(=O)O (Ac-ESMD-aldehyde)		-0.374% [at 5.25 µM]
CC1C(O)C(O)C2C(C(=O)OCCc3ccc(O)cc3)=COC(O[C@@H]3O[C@H](CO)[C@@H](O)[C@H](O)[C@H]3O)C12 (stereo partly specified)	inactive	
CC1(C)[C@H]2C[C@H](C/C=C\CCCC(=O)O)[C@@H](NC(=O)c3csc4ccc(O)cc34)[C@@H]1C2	inactive	
CCCCCC(=O)N1CCC[C@H]1C(=O)N[C@@H](Cc1ccc(O)cc1)C(=O)OC (Hexanoyl-Pro-Tyr-OMe)	inactive	
CCc1nnc(NS(=O)(=O)c2ccc(NC(=S)NC(=O)/C=C/c3ccc(F)cc3)cc2)s1	23.4 µM (active)	
O=C(/C=C/c1ccccc1)OC[C@H]1O[C@@H](OC(=O)c2cc(O)c(O)c(O)c2)[C@H](O)[C@@H](O)[C@@H]1O	inactive	

Compound	Potency	activity change, negative = inhibition
O=C(O)C1(c2ccc(-c3ccc(Cl)c(Cl)c3)c(F)c2)CC1	inactive	
COc1cccc(CNc2ccc(S(=O)(=O)Nc3nc4ccccc4s3)cc2)c1O	0.186 µM (active)	
C=C1C2CCC3C(CCC4[C@@]3(C)CCC[C@@]4(C)C(=O)O)(C2)[C@@H]1OC(=O)/C(C)=C\C (stereo partly specified)	inactive	
O=C(O)CC1CCC(c2ccc(-c3ccc(Nc4ccc(C(F)(F)F)nc4)cn3)cc2)CC1 (stereo unspecified)	16.5 µM (active)	
CCC(C)/C=C(C)/C=C/C1=CC2=CC(=O)C(C)(O)C(OC(C)=O)C2CO1 (stereo unspecified)	inactive	
O=C(Nc1ccccc1)Nc1ccc(-c2ccc(C(=O)C3CCCC3C(=O)O)cc2)cc1 (stereo unspecified)	inactive	
CC(C)CC(c1c(O)c(C=O)c(O)c(C=O)c1O)C1CCC(C)(O)C2CC(C(C)(C)O)CCC12C (stereo unspecified)	inactive	
C/C=C/C=C/C=C/C(=O)O[C@@H]1[C@@H](OC)C2=C(C(=O)N(C(CCC(=O)O)C(=O)O)C2)[C@@]2(C)CCCC(C)(C)[C@H]12 (stereo partly specified)	inactive	
C/C(=C\CC/C(C)=C/CC[C@]1(C)CCc2cc(O)cc(C)c2O1)CC/C=C(\C)C(=O)O	inactive	
COc1cccc(OC)c1-c1cc(C(=O)N[C@@H](CC(C)C)C(=O)O)nn1-c1ccnc2cc(Cl)ccc12	inactive	
CO[C@H]1c2cc(C(C)C)c(O)c(O)c2[C@@]23CCCC(C)(C)C2[C@@H]1OC3=O (stereo partly specified)	inactive	
COc1ccc(C2C(C(=O)O)C(C(=O)O)C2c2ccc(OC)cc2O[C@@H]2O[C@H](CO)[C@@H](O)[C@H](O)[C@H]2O)c(O[C@@H]2O[C@H](CO)[C@@H](O)[C@H](O)[C@H]2O)c1 (stereo partly specified)	inactive	
CC(=O)OC12CC(C)C(OC(=O)c3ccccc3)C1/C=C(/C)C(OC(=O)c1ccccc1)CC(=O)C(C)(C)/C=C/C(C)C2=O (stereo unspecified)	2.76 µM (active)	
Cc1ccc([C@@H]2CC=C(C(=O)O)[C@H](c3ccc(C(C)(C)C)cc3)N2S(=O)(=O)c2ccc(C)cc2)cc1	18.6 µM (active)	
O=C(O)CC/C=C\C[C@H]1CO[C@@H](c2ccccc2Cl)O[C@H]1c1ccccc1O	inactive	
